MARV entry inh – qHTS for inhibitors of binding or entry into cells for Marburg Virus; Potency, µM (titrated, usually from 37.8 µM), for the others: top-dose activity change, negative = inhibition, usual class: inhibitors; Marburg virus pseudotyped entry inhibition, cell reporter; AID 540276, 2011; hit rate 1.8% among 300,000; calls by dose curve; tested in HEK293 cells; also: potency is read from the fitted curve at half-maximal effect
Lassa entry inh – qHTS for Inhibitors of binding or entry into cells for Lassa Virus; Lassa virus pseudotype entry inhibition, cell reporter; hit rate 1.2% among 300,000; AID 540256, 2011; Potency, µM (top dose mostly 37.9 µM), without a hit: at the top dose activity change, negative = inhibition, hits mostly inhibitors; calls by dose curve; tested in HEK293 cells; also: potency is read from the fitted curve at half-maximal effect; nearly all actives have a fitted effect of over 50% in size
FBPA Giardia inh – qHTS Assay for Inhibitors of Fructose-1,6-bisphosphate Aldolase from Giardia Lamblia; A8B2U2; purified Giardia FBPA; Potency, µM (series often up to 59.6 µM), for the others: top-dose activity, negative = inhibition, hits mostly inhibitors; hit rate 0.71% among 290,000; also: potency is read from the fitted curve at half-maximal effect; nearly all actives have a fitted effect of over 55% in size
Target sequence (A8B2U2 whole entry, looked up): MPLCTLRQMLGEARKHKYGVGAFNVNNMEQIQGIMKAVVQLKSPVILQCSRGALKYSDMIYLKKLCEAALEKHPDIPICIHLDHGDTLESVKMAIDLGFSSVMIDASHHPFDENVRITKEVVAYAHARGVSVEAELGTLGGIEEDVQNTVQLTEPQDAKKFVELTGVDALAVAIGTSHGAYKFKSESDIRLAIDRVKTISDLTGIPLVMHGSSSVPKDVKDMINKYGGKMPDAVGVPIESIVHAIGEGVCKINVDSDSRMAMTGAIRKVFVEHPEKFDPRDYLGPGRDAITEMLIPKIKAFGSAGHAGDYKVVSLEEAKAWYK
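Giardia FBPA (40 nM reagent) was preincubated 10 min at RT with compound (up to 57.5 uM final), then substrate plus GAPDH/TPI/NAD/arsenate coupling system with diaphorase/resazurin was added; resorufin fluorescence (525/598 nm) was read after 20 min.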
FMDV antiviral – High Throughput Screening for Foot and Mouth Disease Virus Antivirals; FMDV antiviral cell-based qHTS; Potency, µM (top dose mostly 57.9 µM), without a hit: top-dose activity change, negative = inhibition, usual class: inhibitors; hit rate 1.2% among 410,000; AID 1159524, 2015; calls by dose curve; tested in HEK293T cells; also: read-out not given here; potency is read from the fitted curve at half-maximal effect; nearly all actives have a fitted effect of over 45% in size
HCV inhibitor – qHTS Assay for Inhibitors of Hepatitis C Virus (HCV); Huh7.5.1 HCVcc-Cre infection, luciferase reporter, 44 h; Potency, µM (top dose mostly 41.8 µM), without a hit: top-dose activity change, negative = inhibition, usual class: inhibitors; hit rate 3.4% among 340,000; AID 651820, 2012; also: potency is read from the fitted curve at half-maximal effect
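Infectious HCV cell culture screen: compound-treated cells (1,000/well, pre-plated 4 h) are infected with HCVcc-Cre at roughly 0.5 moi and grown 44 h. Infection is quantified by luciferase signal after 15 min substrate incubation at room temperature.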
HCMV inh – qHTS Assay for inhibitors of the human cytomegalovirus (HCMV) | HFF cells, HCMV-luciferase reporter, 72 h; active compounds read low | activity change, negative = inhibition, % at 57.5 µM | hit rate 4.5% among 410,000 | AID 1259415, 2018; in the data active = activity change below about -60%; inconclusive = no clear call, values can overlap the other calls; inactive = above about -39%
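After 16 h attachment at 37C, HFF cells received test compound and HCMV-luciferase (1 PFU/cell); reporter luminescence read 72 h later, data normalized against buffer-only and known inhibitor Salinomycin.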
Starred values were filed as active, the others as inactive; ? = inconclusive; . = no result shown; [ ] = dose if it differs, or a comment. Shown are actives, neighbours in structure and some others; about 8.3% of the full set was active somewhere. Unless noted, calls follow the shape of the dose curve; as a rule, active = well fitted curve in the direction sought with a large enough effect; inconclusive = small, poorly fitted or top-dose-only effect, or another doubt; inactive = no such curve, though single readings can be large; an effect the other way counts as inactive or inconclusive. % is scaled to controls: 0 for no effect and ±100 for the full control effect.

SMILES | MARV entry inh | Lassa entry inh | FBPA Giardia inh | FMDV antiviral | HCV inhibitor | HCMV inh
CC(=O)c1cccc(NC(=O)c2cccc(S(=O)(=O)N3CCOCC3)c2)c1 | 5.6%[46.1 µM] | -10.3% | -1.3% | 2.2% | -15.0% | 27.4
COCCNC(=S)N(CCc1c(C)[nH]c2ccc(F)cc12)Cc1ccc(C)cc1 | ? | ? | 7.7% | -6.3% | 14.1µM* | -12.6
CC(C)C(=O)Nc1nc(-c2ccc([N+](=O)[O-])cc2)cs1 | . | . | -12.8% | -21.4% | ? | ?
CC(C)(C)c1ccc(C(=O)OCC(=O)Nc2sc3c(c2C#N)CCC3)cc1 | ? | 0.0% | 4.8% | -8.2% | 1.9% | -21.1
COC(=O)C1=C(C)N(Cc2ccccc2)C(=NCC2CC2)NC1c1ccc(Br)cc1 (centres undefined) | -10.3%[14.2 µM] | . | . | . | . | .
CCc1nn(CCCC(=O)NCc2ccco2)c(=O)c2cc3occc3n12 | 6.5%[46.1 µM] | ? | 13.0% | -6.9% | ? | ?
C(=C\c1ccccc1)/CN1CCN(C(c2cc3ccccc3o2)c2nnnn2Cc2ccccc2)CC1 (centres undefined) | . | . | . | 5.2% | . | 0.1
CCN(CC)CCCn1c(-c2ccccc2)nc2c(NCCOC)nc(C)nc21 | . | . | 0.8% | . | . | .
Cc1ccc(NC(=O)Cn2c(=O)n(Cc3ccccc3)c(=O)c3c(C)c(C)sc32)c(C)c1 | -16.2%[46.1 µM] | 3.5%[46.1 µM] | . | -3.9% | . | -32.0
COc1ccc(S(=O)(=O)N2CCC(C(=O)NCc3ccncc3)CC2)cc1Cl | 5.1%[46.1 µM] | -7.9%[46.1 µM] | 0.4% | -7.3% | -9.0% | 8.0
O=c1[nH]c2ccccc2n1C1CCN(C(c2cc3ccccc3o2)c2nnnn2Cc2ccccc2)CC1 (centres undefined) | . | . | . | ? | . | -101.2*
CCN(CCO)c1ccc(NC(=S)Nc2cccc(S(=O)(=O)N(C)C)c2)cc1 | ? | 27.3% | 7.92µM* | -17.4% | ? | -12.3
O=C(O)COc1ccc(OCCNC[C@H](O)COc2ccccc2)cc1 | . | . | . | -12.8% | . | .
CC(=O)Nc1ccc(/C=N/NC(=O)c2cccc(S(=O)(=O)N3CCOCC3)c2)cc1 | ? | -4.3% | 4.2% | -4.5% | 26.7% | -101.6*
Nc1cccc2c1C(=O)N(CCOc1ccccc1F)C2=O | ? | 2.82µM* | -2.3% | -43.9% | -0.4% | 82.7
O=C(COc1ccccc1)Nc1ccc(-c2nnc(-c3ccco3)o2)cc1 | 4.5% | 0.6% | 2.0% | 7.4% | -4.0% | 135.4
CCSc1nc2cc(OC)c(OC)cc2c(=O)n1CC | 0.3% | -21.7% | 3.5% | 0.0% | 5.01µM* | -21.1
COc1ccc(Cn2cnc3cnc(Nc4ccc(NC(C)=O)cc4)cc32)cc1OC | . | . | . | . | . | -72.4*
CC(C)CCN(C(=O)Nc1ccc(Cl)c(Cl)c1)C1CCN(C(C)C)CC1 | . | 0.6%[46.1 µM] | . | -12.6% | . | -15.2
COc1ccc(NS(=O)(=O)c2ccc3oc(SCc4ccc(F)cc4)nc3c2)cc1 | ? | ? | -3.9% | ? | 11.2µM* | -61.0*
Cc1cccc(Nc2nc(N)nc(N)c2S(=O)(=O)c2ccccc2)c1 | ? | -21.8%[46.1 µM] | . | -10.5% | . | -102.8*
CCOC(=O)[C@]12Cc3c(cc(OC)c(OC)c3OC)[C@H]1N(C)C(=O)c1ccccc12 | . | . | . | -24.4% | . | -38.7
CC(C)(C)S(=O)N1Cc2cc(C(=O)NCC(F)(F)F)nc(-c3cccc(-c4cccc(F)c4)c3)c2[C@@H]1CCO (some centres undefined) | . | . | . | -22.6% | . | -76.8*
COC(=O)c1ccccc1NC(=O)[C@H]1COc2ccccc2O1 | -31.9% | . | . | . | . | .
O=[N+]([O-])c1ccc(N2CCOCC2)cc1SCc1ccco1 | ? | 2.4% | -1.8% | -18.1% | 11.2µM* | -1.2
SMILES | MARV entry inh | Lassa entry inh | FBPA Giardia inh | FMDV antiviral | HCV inhibitor | HCMV inh
Cc1c(C(=O)Nc2ccc3oc(-c4cccnc4)nc3c2)oc2ccccc12 | -19.2% | 18.3µM* | -3.9% | -12.8% | ? | -67.4*
Cc1ccc(N2C(S)=C(C#N)C(=O)NC23CCCCC3)cc1 | 7.9% | 4.2% | ? | 14.7% | 13.3% | -60.1*
CCN1CCN(CC(=O)Nc2sc3c(c2C#N)CCC(C)C3)CC1 (centres undefined) | ? | 6.4% | 0.0% | 0.0% | 35.5µM* | -38.6
COc1ccc(-n2nnnc2C(c2cccc(OC)c2OC)N2CCC(n3c(=O)[nH]c4ccccc43)CC2)cc1 (centres undefined) | . | . | . | ? | . | -35.5
Cc1ccc2c(C)c(C(=O)N(Cc3ccc(Cl)cc3)C3CCS(=O)(=O)C3)oc2c1 (centres undefined) | -22.8%[46.1 µM] | -28.9%[46.1 µM] | . | -14.4% | . | 6.6
COc1ccccc1NS(=O)(=O)c1ccc2oc(SC)nc2c1 | -23.5%[46.1 µM] | 11.6% | . | -10.5% | ? | 1.9
OCC1OC(/C=C\c2ccccc2)C=CC1Oc1ccc2c(c1)OCO2 (centres undefined) | . | . | -6.1%[12.9 µM] | . | . | .
Oc1ccc(Nc2ncnc3scc(-c4ccccc4)c23)cc1 | ? | ? | 1.2% | ? | 8.91µM* | -63.9*
COC(=O)C1=CN(Cc2cccs2)C=C(C(=O)OC)C1c1cccc(O)c1 | 1.5%[46.1 µM] | 7.08µM* | -3.1% | -10.8% | 3.2% | -17.0
O=[N+]([O-])c1cc(Cl)c(O)c(-[n+]2c(-c3ccccc3)cc(-c3ccccc3)cc2-c2ccccc2)c1 | . | . | -3.2% | -18.1% | ? | -75.0*
COc1ccc(C(=O)Nc2ccc(NC(=O)c3ccccc3)cc2)cc1S(=O)(=O)N1CCOCC1 | ? | . | . | -17.3% | ? | ?
O=C1C2C3C=CC(CC3)C2C(=O)N1c1ccccc1F (centres undefined) | 1.7%[46.1 µM] | -4.2%[46.1 µM] | 2.5% | -14.0% | -3.9% | -62.7*
CCCCCn1c(=O)[nH]c2cc(C(=O)NCCCN3CCCCC3)ccc2c1=O | ? | -25.2% | -1.5% | -13.4% | 10µM* | 30.2
COc1ccc(C(=O)Nc2ccc(N3CCCCCC3)cc2)cc1S(=O)(=O)N1CCOCC1 | . | . | . | -49.2% | 8.91µM* | -85.7*
COc1ccc(NC(=S)N(CCC(C)C)C2CCN(C(C)C)CC2)cc1Cl | ? | ? | ? | -23.3% | 3.98µM* | -62.3*
Cc1cccc(-n2c(=O)c3c4c(sc3n3cnnc23)CCCC4)c1 | 1.3%[46.1 µM] | 12.4%[46.1 µM] | . | -20.0% | . | -20.6
CCCn1c(=O)[nH]c(=O)c2c1nc(-c1ccc(OC)c(Br)c1)n2CCOC | 1.9%[46.1 µM] | 7.94µM* | 2.8% | -10.7% | 8.2% | -8.1
CCOC(=O)c1c(NC(=O)/C=C/c2ccc(OCC)c(OC)c2)sc2c1CCC2 | 9.2%[46.1 µM] | 4.1%[46.1 µM] | . | -10.3% | . | 9.8
COc1ccc2nc(NC(=O)CSC3=NCCS3)sc2c1 | ? | -0.8% | 0.8% | 35.2% | ? | -28.0
CC(C)Cn1c(N)c(C(=O)COC(=O)c2ccccc2C(=O)c2ccccc2)c(=O)n(C)c1=O | . | . | . | ? | 10µM* | -7.3
CCCCCCn1c(=O)c(C(=O)Nc2cnccn2)c(O)c2ccccc21 | ? | ? | 0.1% | ? | ? | -38.0
CCOC(=O)c1cc(CC)sc1/N=C/C1C(=O)CCCC1=O | 1.3%[46.1 µM] | 1.5%[46.1 µM] | -1.1% | -4.0% | -1.5% | -22.1
O=[N+]([O-])c1ccc(C[n+]2c(-c3ccccc3)cc(-c3ccccc3)cc2-c2ccccc2)cc1 | . | . | . | -23.0% | 10µM* | -62.7*

Screening results (PubChem)
